In the library only some 19% were active in any assay of this set; here they are far more common.
TDP1 cell CPT = growth inhibition of DT40 Tdp1-/-;hTDP1 cells with camptothecin (screen for TDP1 inhibitors) | 420,000 compounds, 12% hits | Potency, µM (top dose mostly 46.2 µM), for the others: at the highest dose activity change, negative = growth inhibition, actives largely listed as inhibitors | chicken DT40 Tdp1-/-;hTDP1 cells + 20 nM CPT, ATP luminescence, 48 h; further: potency means the concentration at half of the fitted maximal effect; nearly all actives have a fitted effect of over 55% in size
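Chicken DT40 Tdp1-/- cells stably complemented with human TDP1 were seeded at 400 cells/well in medium containing 20 nM camptothecin, exposed to pin-transferred compounds, and grown at 37 °C for at least 48 hr. Viability was read as ATP luminescence.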
TDP1 cell noCPT = qHTS for Inhibitors of human tyrosyl-DNA phosphodiesterase 1 (TDP1): qHTS in cells in absence of CPT; 420,000 compounds, 15% hits; AID 686978, 2013; Potency, µM (top dose mostly 46.2 µM), inactives show at the top dose activity change, negative = growth inhibition, most hits filed as inhibitors; DT40 Tdp1-/- hTDP1 cells, no CPT, ATP luminescence, 48 h; further: potency means the concentration at half of the fitted maximal effect; nearly all actives have a fitted effect of over 55% in size
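Cells were dispensed at 400 per well, compounds added by pin tool, plates incubated ≥48 hr at 37 °C, then CellTiter-Glo added for 30 min at room temperature before luminescence reading. Line: DT40 Tdp1-/- complemented with hTDP1; camptothecin omitted.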
IL-1B inflam inh = inhibitors of inflammasome signaling (IL-1 beta secretion); THP-1 LPS/ATP IL-1B secretion, AlphaLISA, 16 h; hits give low values; 360,000 compounds, 4.7% hits; activity change, % at 57.5 µM; in the data active means activity change below about -50%; inconclusive means mostly about -30% to -49%
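THP-1 cells pretreated 1 hr with compounds (up to 57.5 uM final), then stimulated with LPS (250 ng/mL final) plus ATP (1.25 mM final); secreted IL-1B measured by AlphaLISA after 16 hr, decreased signal indicating inhibition.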
HT1080NT lethal = kills 2HG-producing HT-1080-NT fibrosarcoma cells; HT-1080-NT fibrosarcoma viability, CellTiter-Glo ATP luminescence, 48 h; Potency, µM (top dose mostly 46.1 µM), for the others: at the top dose activity, negative = less viability, usual class: cytotoxic; 360,000 compounds, 1.6% hits;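 further: NT is the 2HG producing partner of a matched IDH1 knockdown line; potency means the concentration at half of the fitted maximal effect; 0% = DMSO-treated cells and -100% = media-only wells without cells; nearly all actives have a fitted effect of over 55% in size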
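HT-1080-NT fibrosarcoma cells (2HG-overproducing), 750 cells/well in RPMI with 5% FBS, dosed after 2 h and incubated 48 h at 37C. CellTiter-Glo luminescence normalized to DMSO and no-cell wells; concentration-response curves fitted and classed.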
HT1080 IDH1KD tx = toxicity to HT-1080 IDH1 knockdown cells (counter line); HT-1080 IDH1 knockdown viability, ATP luminescence, 48 h; 360,000 compounds, 2% hits; Potency, µM (doses to about 46.1 µM), for the others: at the highest dose activity, negative = toxicity, most hits filed as cytotoxic;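 further: potency means the concentration at half of the fitted maximal effect; 0% = DMSO wells and -100% = cell-free medium wells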
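Viability of IDH1-knockdown HT-1080 fibrosarcoma cells was assessed by CellTiter-Glo after 48 h at 37 °C with titrated compound; concentration-effect curves were classified by fit quality and response size.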
ELG1 repair inh = ELG1-dependent DNA repair inhibition. HEK293T ELG1-luciferase reporter, luminescence, 16 h; DNA damage induced by 5-fluorouridine. AID 504467. 330,000 compounds, 2.3% hits. Potency, µM (top dose mostly 46.1 µM), without a hit: top-dose activity change, negative = inhibition, usual class: inhibitors; further: potency means the concentration at half of the fitted maximal effect; nearly all actives have a fitted effect of over 55% in size
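Luminescence from the luciferase reporter, measured 30 min after ONE-Glo reagent at room temperature, was the read-out. Beforehand, 2,000 cells per well were exposed for 16 hr at 37 °C to 5-fluorouridine together with compound or vehicle.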
* hit, by the source's call; [ ] = another dose, or the depositor's remark. Unless noted, the call rests on the fitted dose curve; in most records, active means well fitted curve in the direction sought with a large enough effect; inconclusive means small, poorly fitted or top-dose-only effect, or another doubt; inactive means no such curve, though single readings can be large; an effect the other way counts as inactive or inconclusive. Unless noted, on the % scale 0 is the no-effect control and ±100 the full control effect.

`Cc1ccc(COc2ccc(-c3nnco3)cc2)cc1` gave TDP1 cell CPT -1%, TDP1 cell noCPT -4%, IL-1B inflam inh inconclusive, HT1080NT lethal 4%, HT1080 IDH1KD tx 9% and ELG1 repair inh inconclusive.
For COc1ccc(CCNC(=O)Nc2nc(C(N)COCc3ccccc3)cs2)cc1OC (stereo unspecified) the results were TDP1 cell CPT inconclusive, TDP1 cell noCPT inconclusive, IL-1B inflam inh inconclusive, HT1080NT lethal inconclusive and HT1080 IDH1KD tx -18%.
For O=c1cc(Cc2ccc([N+](=O)[O-])cc2)[nH]c(=O)[nH]1 the results were TDP1 cell CPT -1%, TDP1 cell noCPT -2%, IL-1B inflam inh -1, HT1080NT lethal 7% and HT1080 IDH1KD tx 10%.
Screening Cc1ccc(S(=O)(=O)CCC(=O)Nc2ccccc2N2CCCC2)cc1 returned TDP1 cell CPT inconclusive, TDP1 cell noCPT -6%, IL-1B inflam inh -9, HT1080NT lethal 5%[9.24 µM], HT1080 IDH1KD tx 7% and ELG1 repair inh 7%.
`Cc1sc2ncnc(NCC3CCCO3)c2c1C` (stereo unspecified) gave TDP1 cell CPT 16µM*, TDP1 cell noCPT 9.2µM*, IL-1B inflam inh 11, HT1080NT lethal -18%, HT1080 IDH1KD tx -16% and ELG1 repair inh inconclusive.
For O=C(C[n+]1cc(-c2ccccc2)n2c1CCC2)OCc1ccccc1 the results were TDP1 cell CPT 11%, TDP1 cell noCPT -19%, IL-1B inflam inh -1, HT1080NT lethal 18%, HT1080 IDH1KD tx 10% and ELG1 repair inh 16%.
For O=C(NCC1(c2ccccc2)CCCC1)c1ccccc1Br the results were TDP1 cell CPT 16µM*, TDP1 cell noCPT inconclusive, IL-1B inflam inh 0, HT1080NT lethal 2%, HT1080 IDH1KD tx -25% and ELG1 repair inh inconclusive.
Screening Cc1nc2ccc(C(=O)N(C)Cc3ccco3)cn2c1N(C)CC1CCCCC1 returned TDP1 cell CPT 18µM*, TDP1 cell noCPT 13µM*, IL-1B inflam inh -9, HT1080NT lethal 4% and HT1080 IDH1KD tx inconclusive.
Cc1ccc(NC(=O)CN2C=NS(=O)(=O)c3ccccc32)c(C)c1 was read as TDP1 cell CPT -14% and TDP1 cell noCPT -16%.
For COc1cccc(-c2nn(-c3ccccc3)cc2CN(C)Cc2ccno2)c1 the results were TDP1 cell CPT 21µM*, TDP1 cell noCPT 21µM*, IL-1B inflam inh 0, HT1080NT lethal -11%, HT1080 IDH1KD tx -21% and ELG1 repair inh inconclusive.
For CC(=O)N1CCCc2cc(S(=O)(=O)N3CCCC(C(=O)NCc4ccccc4Cl)C3)ccc21 (stereo unspecified) the results were TDP1 cell CPT 21µM*, TDP1 cell noCPT 26µM*, IL-1B inflam inh -15, HT1080NT lethal 10%, HT1080 IDH1KD tx 0% and ELG1 repair inh -26%.
`CCc1nc2ccc(C(=O)NCCc3ccccn3)cn2c1N(CC)Cc1cccc(Br)c1` gave TDP1 cell CPT 8.2µM*, TDP1 cell noCPT 9.2µM*, IL-1B inflam inh -23, HT1080NT lethal inconclusive and HT1080 IDH1KD tx inconclusive.
`COc1ccc(COCC(O)CN2CCN(S(=O)(=O)c3ccc(C(C)C)cc3)CC2)cc1` (stereo unspecified) gave TDP1 cell CPT 26µM*, TDP1 cell noCPT 21µM*, IL-1B inflam inh -8, HT1080NT lethal 1%, HT1080 IDH1KD tx -3% and ELG1 repair inh 13µM*.
CCOC(=O)c1oc2nc(CC(C)C)c3c(c2c1N)CCCC3 was read as TDP1 cell CPT 23µM*, TDP1 cell noCPT 23µM*, IL-1B inflam inh -29, HT1080NT lethal -21%, HT1080 IDH1KD tx -11% and ELG1 repair inh inconclusive.
